Targets with a hit are over-represented here; the source holds about 7,900 in all. About 0.6% of all pairs of compound and target were hits. A number with no mark means an inactive call.
How the values were obtained:
Assay in all cases: log2 fold change, soluble protein after heating vs DMSO (PISA); higher = thermal stabilisation; K562 cells, 10 uM, 30 min; active = over 0.2 and 3.5 SD of the protein, either way, in both replicates (recomputed)
[1] = compound: CC1=C(C=C(C=C1)NC(=O)C2=CC(=CC=C2)C(C)(C)C#N)NC3=CC4=C(C=C3)N=CN(C4=O)C
Procedure, shortened: (§1)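 K562 cells at 2×10^6 cells/mL were treated for 30 min with 10 μM compound, and aliquots were heated for 3 min over 48°C-58°C before pooling. Extraction used PBS with 0.5% NP-40 at 4°C, and soluble protein was the supernatant after 21,000xg for 90 min, measured by TMTpro 16plex LC-MS/MS with channel sums equalised. Thermal stability values, relative to control samples and from duplicates, are log2 fold changes.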

[2] = compound: CC1=C(C=C(C=C1)NC(=O)C2=CC(=CC=C2)N(C)C)NC(=O)C3=CC=C(C=C3)O
Procedure, shortened: as §1

[3] = compound: CC1=CC=C(C=C1)SC2=C3C=C(SC3=CN=C2)C(=O)N
Procedure, shortened: as §1

[4] = compound: CC1=NC(=CC=C1)C2=C(N=C(N2)C(C)(C)C)C3=CC4=NC=CN=C4C=C3
Procedure, shortened: as §1

Nexturastat A = compound: CCCCN(Cc1ccc(C(=O)NO)cc1)C(=O)Nc1ccccc1 [Nexturastat A]
Procedure, shortened: as §1

vemurafenib = compound: CCCS(=O)(=O)Nc1ccc(F)c(C(=O)c2c[nH]c3ncc(-c4ccc(Cl)cc4)cc23)c1F [vemurafenib]
Procedure, shortened: as §1

[5] = compound: CCCS(=O)(=O)Nc1ccc(F)c(C(=O)c2c[nH]c3ncc(Cl)cc23)c1F
Procedure, shortened: as §1

[6] = compound: CCCc1cc(C)[nH]c(=O)c1CNC(=O)c1cc(-c2ccnc(N3CCN(C)CC3)c2)cc2c1cnn2C(C)C
Procedure, shortened: as §1

givinostat = compound: CCN(CC)Cc1ccc2cc(COC(=O)Nc3ccc(C(=O)NO)cc3)ccc2c1 [givinostat]
Procedure, shortened: as §1

barasertib = compound: CCN(CCCOc1ccc2c(Nc3cc(CC(=O)Nc4cccc(F)c4)[nH]n3)ncnc2c1)CCOP(=O)(O)O [barasertib]
Procedure, shortened: as §1

[7] = compound: CC[C@@H]1C(=O)N(C)c2cnc(Nc3ccc(C(=O)NC4CCN(C)CC4)cc3OC)nc2N1C1CCCC1
Procedure, shortened: as §1

volasertib = compound: CC[C@@H]1C(=O)N(C)c2cnc(Nc3ccc(C(=O)N[C@H]4CC[C@H](N5CCN(CC6CC6)CC5)CC4)cc3OC)nc2N1C(C)C [volasertib]
Procedure, shortened: as §1

[8] = compound: CC[C@H](C)N1C=C(C2=C(C=C(C=C21)C3=CN=C(C=C3)N4CCNCC4)C(=O)NCC5=C(C=C(NC5=O)C)C)C
Procedure, shortened: as §1

epoxomicin = compound: CC[C@H](C)[C@@H](C(=O)N[C@@H]([C@@H](C)O)C(=O)N[C@@H](CC(C)C)C(=O)[C@]1(CO1)C)NC(=O)[C@H]([C@@H](C)CC)N(C)C(=O)C [epoxomicin]
Procedure, shortened: as §1

[9] = compound: CCn1c(C(=O)N(C2CC2)C2CC2)cc2c3c(ncn3C)c(Nc3cc(C)n(C)n3)nc21
Procedure, shortened: as §1

[10] = compound: CCn1cc(-c2ccnc3[nH]c(-c4cccc(CN(C)C)c4)cc23)c(-c2ccc(NC(=O)N(C)C)cc2)n1
Procedure, shortened: as §1

[11] = compound: CN(C)CC(=O)Nc1ccc2[nH]c(=O)c3ccccc3c2c1
Procedure, shortened: as §1

rosiglitazone = compound: CN(CCOC1=CC=C(C=C1)C[C@H]2C(=O)NC(=O)S2)C3=CC=CC=N3 (racemic) [rosiglitazone]
Procedure, shortened: as §1

[12] = compound: CN1C2=C(C3=C1C(=O)N(N=C3)CC4=CC(=CC=C4)N)SC(=C2)S(=O)C
Procedure, shortened: as §1

[13] = compound: CN1CCC(CNc2ccc3ncc(-c4cccc(OC(F)(F)F)c4)n3n2)CC1
Procedure, shortened: as §1

Sequence of UniProt Q15003 (Q15003 whole entry, looked up): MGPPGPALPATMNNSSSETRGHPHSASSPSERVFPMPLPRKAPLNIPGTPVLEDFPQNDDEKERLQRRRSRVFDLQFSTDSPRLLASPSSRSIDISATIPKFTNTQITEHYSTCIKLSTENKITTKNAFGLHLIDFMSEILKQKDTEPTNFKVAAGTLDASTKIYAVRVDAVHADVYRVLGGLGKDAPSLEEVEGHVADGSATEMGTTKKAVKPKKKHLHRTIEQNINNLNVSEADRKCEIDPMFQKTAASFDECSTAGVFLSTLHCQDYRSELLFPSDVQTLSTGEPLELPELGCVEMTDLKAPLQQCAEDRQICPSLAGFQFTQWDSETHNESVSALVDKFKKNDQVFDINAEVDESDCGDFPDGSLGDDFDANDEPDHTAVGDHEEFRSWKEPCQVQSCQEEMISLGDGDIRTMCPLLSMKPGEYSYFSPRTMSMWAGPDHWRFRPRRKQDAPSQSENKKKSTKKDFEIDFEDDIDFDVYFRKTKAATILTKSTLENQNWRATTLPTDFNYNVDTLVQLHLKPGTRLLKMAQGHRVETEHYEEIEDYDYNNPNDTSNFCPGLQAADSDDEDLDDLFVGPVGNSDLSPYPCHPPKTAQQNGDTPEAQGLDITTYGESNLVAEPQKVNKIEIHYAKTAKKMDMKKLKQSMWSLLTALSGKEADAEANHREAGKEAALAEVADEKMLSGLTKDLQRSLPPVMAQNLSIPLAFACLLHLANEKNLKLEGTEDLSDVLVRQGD
Sequence of UniProt Q330K2 (Q330K2 whole entry, looked up): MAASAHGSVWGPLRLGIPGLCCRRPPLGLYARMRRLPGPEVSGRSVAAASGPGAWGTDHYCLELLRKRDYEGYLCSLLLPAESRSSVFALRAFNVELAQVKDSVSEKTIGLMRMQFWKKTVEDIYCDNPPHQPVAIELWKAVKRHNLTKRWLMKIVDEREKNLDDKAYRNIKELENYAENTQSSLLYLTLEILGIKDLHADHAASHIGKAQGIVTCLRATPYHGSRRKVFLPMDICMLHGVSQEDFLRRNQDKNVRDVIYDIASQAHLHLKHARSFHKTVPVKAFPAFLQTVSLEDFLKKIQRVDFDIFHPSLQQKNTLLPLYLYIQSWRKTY
Sequence of UniProt O00567 (O00567 whole entry, looked up): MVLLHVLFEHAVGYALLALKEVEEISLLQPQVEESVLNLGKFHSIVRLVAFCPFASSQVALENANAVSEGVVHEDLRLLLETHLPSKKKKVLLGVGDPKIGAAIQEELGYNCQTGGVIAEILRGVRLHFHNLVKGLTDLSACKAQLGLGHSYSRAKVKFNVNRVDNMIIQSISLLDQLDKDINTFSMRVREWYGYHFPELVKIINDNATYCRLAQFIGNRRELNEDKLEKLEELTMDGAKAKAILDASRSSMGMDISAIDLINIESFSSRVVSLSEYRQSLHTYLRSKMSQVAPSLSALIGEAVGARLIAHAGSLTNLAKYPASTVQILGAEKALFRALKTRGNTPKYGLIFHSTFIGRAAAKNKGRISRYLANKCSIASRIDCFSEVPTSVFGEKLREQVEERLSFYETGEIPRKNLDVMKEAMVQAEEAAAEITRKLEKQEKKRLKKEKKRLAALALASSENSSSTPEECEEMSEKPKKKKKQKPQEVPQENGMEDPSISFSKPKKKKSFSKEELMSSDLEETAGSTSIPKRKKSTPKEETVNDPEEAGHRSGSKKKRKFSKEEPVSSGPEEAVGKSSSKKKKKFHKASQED
Sequence of UniProt P68402 (P68402 whole entry, looked up): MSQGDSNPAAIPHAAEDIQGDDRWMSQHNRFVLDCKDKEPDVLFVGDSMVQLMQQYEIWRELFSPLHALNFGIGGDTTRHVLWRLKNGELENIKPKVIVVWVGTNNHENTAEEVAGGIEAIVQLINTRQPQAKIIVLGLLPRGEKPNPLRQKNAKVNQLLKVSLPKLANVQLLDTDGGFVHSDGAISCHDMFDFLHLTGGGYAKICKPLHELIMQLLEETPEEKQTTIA
Sequence of UniProt P52948 (P52948 whole entry, looked up): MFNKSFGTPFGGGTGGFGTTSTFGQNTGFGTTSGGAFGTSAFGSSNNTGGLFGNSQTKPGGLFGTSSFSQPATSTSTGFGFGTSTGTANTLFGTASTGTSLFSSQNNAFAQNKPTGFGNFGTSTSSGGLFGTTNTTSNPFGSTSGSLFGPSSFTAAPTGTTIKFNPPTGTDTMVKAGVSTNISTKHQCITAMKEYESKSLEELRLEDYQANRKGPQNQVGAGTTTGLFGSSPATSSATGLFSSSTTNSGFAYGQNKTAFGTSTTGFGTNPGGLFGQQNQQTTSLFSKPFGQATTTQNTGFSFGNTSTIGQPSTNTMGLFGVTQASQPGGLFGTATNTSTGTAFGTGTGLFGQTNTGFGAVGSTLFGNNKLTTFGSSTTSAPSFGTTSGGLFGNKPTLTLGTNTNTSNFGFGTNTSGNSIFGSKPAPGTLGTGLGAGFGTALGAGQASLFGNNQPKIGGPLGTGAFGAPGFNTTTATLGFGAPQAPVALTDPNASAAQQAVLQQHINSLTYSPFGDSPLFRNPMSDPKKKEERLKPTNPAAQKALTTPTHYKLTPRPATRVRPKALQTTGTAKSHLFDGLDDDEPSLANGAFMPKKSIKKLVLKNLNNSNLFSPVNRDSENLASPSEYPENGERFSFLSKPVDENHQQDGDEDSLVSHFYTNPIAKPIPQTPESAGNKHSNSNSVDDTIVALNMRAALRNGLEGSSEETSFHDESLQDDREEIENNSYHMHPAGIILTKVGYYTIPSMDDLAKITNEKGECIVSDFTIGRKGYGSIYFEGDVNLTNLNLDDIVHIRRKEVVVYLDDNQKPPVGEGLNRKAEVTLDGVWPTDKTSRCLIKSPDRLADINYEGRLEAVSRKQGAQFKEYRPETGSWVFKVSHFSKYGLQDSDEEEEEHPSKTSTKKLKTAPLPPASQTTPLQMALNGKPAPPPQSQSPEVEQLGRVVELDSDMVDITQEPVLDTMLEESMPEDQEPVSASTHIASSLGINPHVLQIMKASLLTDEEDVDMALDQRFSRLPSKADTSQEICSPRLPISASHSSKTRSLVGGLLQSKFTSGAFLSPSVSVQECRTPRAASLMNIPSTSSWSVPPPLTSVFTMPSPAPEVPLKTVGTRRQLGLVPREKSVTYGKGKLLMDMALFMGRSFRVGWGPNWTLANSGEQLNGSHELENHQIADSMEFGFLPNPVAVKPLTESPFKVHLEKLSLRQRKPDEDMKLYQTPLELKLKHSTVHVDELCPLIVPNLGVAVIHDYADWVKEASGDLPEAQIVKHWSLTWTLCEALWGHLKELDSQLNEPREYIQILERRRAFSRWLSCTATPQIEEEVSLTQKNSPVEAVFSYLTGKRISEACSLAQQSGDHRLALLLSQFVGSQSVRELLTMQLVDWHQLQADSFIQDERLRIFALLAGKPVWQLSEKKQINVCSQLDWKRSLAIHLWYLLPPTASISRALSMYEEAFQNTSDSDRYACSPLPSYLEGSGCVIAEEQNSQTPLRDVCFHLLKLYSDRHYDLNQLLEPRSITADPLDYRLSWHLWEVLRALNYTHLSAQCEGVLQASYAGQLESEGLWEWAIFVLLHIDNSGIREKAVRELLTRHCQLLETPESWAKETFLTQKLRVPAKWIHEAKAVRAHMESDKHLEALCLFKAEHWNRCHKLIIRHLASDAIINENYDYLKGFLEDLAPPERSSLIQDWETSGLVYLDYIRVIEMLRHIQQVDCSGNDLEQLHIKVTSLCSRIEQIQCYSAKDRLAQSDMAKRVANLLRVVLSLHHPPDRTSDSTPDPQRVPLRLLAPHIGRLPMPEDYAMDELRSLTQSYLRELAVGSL
Sequence of UniProt Q9NWU1 (Q9NWU1 whole entry, looked up): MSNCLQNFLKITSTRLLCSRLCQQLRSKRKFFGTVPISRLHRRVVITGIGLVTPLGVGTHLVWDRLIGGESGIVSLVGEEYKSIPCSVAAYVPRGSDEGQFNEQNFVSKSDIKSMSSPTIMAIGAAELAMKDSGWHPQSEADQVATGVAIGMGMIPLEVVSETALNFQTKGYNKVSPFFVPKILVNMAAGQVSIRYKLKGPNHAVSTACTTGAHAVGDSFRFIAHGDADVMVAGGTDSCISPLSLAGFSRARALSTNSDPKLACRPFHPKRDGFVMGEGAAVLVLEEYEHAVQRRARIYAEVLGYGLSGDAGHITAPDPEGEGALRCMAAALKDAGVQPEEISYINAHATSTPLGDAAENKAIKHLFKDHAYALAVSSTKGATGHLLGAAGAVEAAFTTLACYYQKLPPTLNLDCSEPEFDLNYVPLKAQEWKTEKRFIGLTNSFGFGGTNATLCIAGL
Sequence of UniProt P49116 (P49116 whole entry, looked up): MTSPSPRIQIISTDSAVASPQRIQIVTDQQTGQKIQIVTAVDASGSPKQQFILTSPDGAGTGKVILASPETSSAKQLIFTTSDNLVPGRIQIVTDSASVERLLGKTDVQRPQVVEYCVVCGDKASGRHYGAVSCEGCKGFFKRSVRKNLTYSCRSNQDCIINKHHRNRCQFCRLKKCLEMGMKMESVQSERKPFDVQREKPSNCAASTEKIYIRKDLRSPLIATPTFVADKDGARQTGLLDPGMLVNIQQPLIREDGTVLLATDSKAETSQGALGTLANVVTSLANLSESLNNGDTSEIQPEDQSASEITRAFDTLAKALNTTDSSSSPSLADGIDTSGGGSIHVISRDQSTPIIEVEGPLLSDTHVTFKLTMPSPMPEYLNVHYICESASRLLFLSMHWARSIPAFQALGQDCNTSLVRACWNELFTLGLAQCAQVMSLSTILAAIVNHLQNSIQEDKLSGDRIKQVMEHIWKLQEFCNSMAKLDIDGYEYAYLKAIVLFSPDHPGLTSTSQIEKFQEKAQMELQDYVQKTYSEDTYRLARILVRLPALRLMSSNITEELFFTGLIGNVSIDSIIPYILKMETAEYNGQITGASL

Target | log2 fold change [1] | log2 fold change [2] | log2 fold change [3] | log2 fold change [4] | log2 fold change (Nexturastat A) | log2 fold change (vemurafenib) | log2 fold change [5] | log2 fold change [6] | log2 fold change (givinostat) | log2 fold change (barasertib) | log2 fold change [7] | log2 fold change (volasertib) | log2 fold change [8] | log2 fold change (epoxomicin) | log2 fold change [9] | log2 fold change [10] | log2 fold change [11] | log2 fold change (rosiglitazone) | log2 fold change [12] | log2 fold change [13]
NUP98 (UniProt P52948) | -0.042 | 0.064 | -0.003 | 0.031 | 0.061 | 0.037 | 0.068 | 0.036 | 0.081 | 0.037 | -0.12 | -0.276 (active) | 0.084 | -0.012 | -0.027 | -0.018 | 0.039 | 0.068 | 0.033 | -0.038
OXSM (UniProt Q9NWU1) | -0.023 | -0.057 | 0.023 | 0.003 | -0.061 | 0.01 | 0.045 | -0.03 | -0.234 (active) | -0.034 | -0.063 | -0.017 | -0.022 | 0.018 | -0.048 | -0.003 | -0.005 | 0.02 | -0.025 | 0.058
NUP205 (UniProt Q92621) | 0.009 | 0.018 | 0.002 | 0.075 | 0.151 | 0.059 | 0.084 | -0.016 | 0.076 | 0.044 | -0.108 | -0.35 (active) | 0.079 | -0.071 | -0.036 | -0.013 | 0.032 | 0.041 | -0.041 | -0.233 (active)
NR2C2 isoform 2 (UniProt P49116) | -0.017 | 0.029 | 0.114 | -0.034 | -0.23 (active) | -0.023 | 0.03 | 0.04 | -0.073 | 0.028 | 0.051 | -0.102 | 0.055 | 0.036 | -0.015 | 0.049 | -0.069 | 0.022 | 0.036 | 0.046
PAFAH1B2 (UniProt P68402) | 0.064 | 0.005 | -0.106 | -0.046 | -0.157 | 0.083 | -0.135 | -0.355 | 0.042 | 0.046 | 0.002 | 0.064 | 0.036 | 0.102 | 0.018 | -0.087 | -0.009 | 0 | -0.037 | -0.016
NCAPH (UniProt Q15003) | 0.02 | -0.091 | 0.013 | 0.012 | 0.09 | 0.068 | 0.065 | 0.067 | 0.238 | 0.042 | -0.126 | -0.353 (active) | 0.051 | 0.011 | -0.054 | 0.052 | 0.043 | 0.024 | -0.021 | -0.116
NDUFAF6 (UniProt Q330K2) | 0.055 | 0.068 | 0.169 | 0.024 | -0.052 | -0.055 | 0.035 | -0.088 | -0.063 | -0.01 | -0.27 | -0.027 | -0.028 | 0.055 | -0.089 | -0.059 | -0.078 | 0.134 | -0.014 | -0.721 (active)
NOP56 (UniProt O00567) | -0.024 | -0.001 | -0.149 | -0.136 | 0.127 | -0.018 | -0.065 | 0.003 | 0.096 | -0.076 | 0.141 | 0.238 | 0.034 | -0.44 | -0.006 | 0.066 | -0.208 | -0.079 | 0.299 | 0.168

From the supplement of paper PMC10849652
